These results are taken from publication PMC7862700, “An all-to-all approach to the identification of sequence-specific readers for epigenetic DNA modifications on cytosine”.

Test in all cases: DAPPL (digital affinity profiling via proximity ligation, sequencing); 10 mM Tris-HCl pH 7.5, 50 mM NaCl, 1 mM DTT, 4% glycerol, room temperature, 30 min; GST-TFs on glutathione beads, 16-mer random dsDNA library, 0.1% formaldehyde crosslink after washing; high values mean tight binding
Common to all, as to settings: protein: recombinant; tags: N-terminal GST; dsDNA, one strand shown

One assay concerns the target T1, FLI1 (Homo sapiens, UniProt Q01543 1-452).
T1 sequence: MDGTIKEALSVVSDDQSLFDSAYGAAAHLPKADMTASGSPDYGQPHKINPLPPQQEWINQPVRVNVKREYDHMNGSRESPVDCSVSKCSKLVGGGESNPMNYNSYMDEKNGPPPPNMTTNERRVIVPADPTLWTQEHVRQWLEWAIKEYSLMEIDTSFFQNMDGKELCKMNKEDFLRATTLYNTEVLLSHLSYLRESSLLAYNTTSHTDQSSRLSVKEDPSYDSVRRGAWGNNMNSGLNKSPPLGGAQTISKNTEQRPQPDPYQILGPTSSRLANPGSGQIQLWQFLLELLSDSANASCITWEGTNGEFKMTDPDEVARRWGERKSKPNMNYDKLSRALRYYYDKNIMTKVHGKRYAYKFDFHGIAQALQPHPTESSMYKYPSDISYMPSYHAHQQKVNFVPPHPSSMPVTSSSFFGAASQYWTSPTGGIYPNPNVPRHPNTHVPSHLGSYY
The essentials: (§1)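 Human transcription factors fused to GST were expressed in yeast, captured on glutathione beads, given DNA barcodes and pooled with a GST-only negative control. Pools were incubated with 200 nmole of a 16-mer random double-stranded DNA library in Tris/NaCl/DTT/glycerol buffer at room temperature for 30 min. They were then washed, crosslinked with 0.1% formaldehyde, proximity-ligated (BsaI/T4 ligase, 1 h, 37 °C), PCR-amplified and sequenced on an Illumina NextSeq500. Binding signal is each 6-mer's read frequency for a factor divided by its frequency for the GST control.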

The target of another assay is T2, ELK1 (Homo sapiens, UniProt P19419 1-428).
T2 sequence: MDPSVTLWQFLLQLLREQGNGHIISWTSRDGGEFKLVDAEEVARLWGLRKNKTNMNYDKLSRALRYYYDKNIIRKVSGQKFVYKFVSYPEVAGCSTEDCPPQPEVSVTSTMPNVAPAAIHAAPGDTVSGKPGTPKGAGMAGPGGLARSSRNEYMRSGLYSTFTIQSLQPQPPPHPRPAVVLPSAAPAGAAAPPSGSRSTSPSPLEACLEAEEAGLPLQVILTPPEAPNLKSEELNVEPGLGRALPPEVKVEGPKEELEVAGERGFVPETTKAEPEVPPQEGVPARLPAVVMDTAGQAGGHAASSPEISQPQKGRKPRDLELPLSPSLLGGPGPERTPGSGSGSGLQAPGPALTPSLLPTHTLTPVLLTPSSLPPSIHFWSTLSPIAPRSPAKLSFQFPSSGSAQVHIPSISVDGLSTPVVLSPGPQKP
The essentials:
as §1

In a further assay the target is T3, GABPA (Homo sapiens, UniProt Q06546 1-454).
T3 sequence: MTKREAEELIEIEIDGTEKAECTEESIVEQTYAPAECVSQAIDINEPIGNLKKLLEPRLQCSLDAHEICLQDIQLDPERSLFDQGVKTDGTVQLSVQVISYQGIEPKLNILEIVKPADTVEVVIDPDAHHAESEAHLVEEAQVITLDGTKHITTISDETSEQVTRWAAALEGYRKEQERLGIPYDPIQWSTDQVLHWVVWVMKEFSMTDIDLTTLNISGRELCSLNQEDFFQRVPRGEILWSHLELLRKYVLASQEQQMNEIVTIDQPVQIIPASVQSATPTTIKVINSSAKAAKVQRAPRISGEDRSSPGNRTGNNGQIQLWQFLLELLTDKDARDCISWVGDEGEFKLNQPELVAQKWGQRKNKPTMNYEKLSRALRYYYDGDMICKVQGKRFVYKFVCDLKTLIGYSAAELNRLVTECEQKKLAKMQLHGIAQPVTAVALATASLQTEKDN
The essentials:
as §1

The target of another assay is ELF1 (Homo sapiens, UniProt P32519 1-619). The essentials:
as §1

For the next assay, the target named is SPIB (Homo sapiens, UniProt Q01892 1-262). The essentials: as §1
A further assay deals with ELF4 (Homo sapiens, UniProt Q99607 1-663). The essentials: as §1
The next assay concerns the target T4, ELK4 (Homo sapiens, UniProt P28324-2 1-405).
T4 sequence: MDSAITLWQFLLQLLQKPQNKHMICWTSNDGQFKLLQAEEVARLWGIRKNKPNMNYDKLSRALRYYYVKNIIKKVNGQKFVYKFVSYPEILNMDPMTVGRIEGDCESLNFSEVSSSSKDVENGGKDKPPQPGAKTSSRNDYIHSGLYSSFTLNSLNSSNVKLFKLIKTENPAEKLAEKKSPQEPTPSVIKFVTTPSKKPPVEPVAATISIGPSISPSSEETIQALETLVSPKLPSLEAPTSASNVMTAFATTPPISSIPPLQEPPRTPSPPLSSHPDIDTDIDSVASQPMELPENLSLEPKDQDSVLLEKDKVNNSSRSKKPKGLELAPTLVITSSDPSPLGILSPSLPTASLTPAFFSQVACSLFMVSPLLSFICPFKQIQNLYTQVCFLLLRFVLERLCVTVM
The essentials: as §1

A further assay deals with T5, ELF3 (Homo sapiens, UniProt P78545 1-371).
T5 sequence: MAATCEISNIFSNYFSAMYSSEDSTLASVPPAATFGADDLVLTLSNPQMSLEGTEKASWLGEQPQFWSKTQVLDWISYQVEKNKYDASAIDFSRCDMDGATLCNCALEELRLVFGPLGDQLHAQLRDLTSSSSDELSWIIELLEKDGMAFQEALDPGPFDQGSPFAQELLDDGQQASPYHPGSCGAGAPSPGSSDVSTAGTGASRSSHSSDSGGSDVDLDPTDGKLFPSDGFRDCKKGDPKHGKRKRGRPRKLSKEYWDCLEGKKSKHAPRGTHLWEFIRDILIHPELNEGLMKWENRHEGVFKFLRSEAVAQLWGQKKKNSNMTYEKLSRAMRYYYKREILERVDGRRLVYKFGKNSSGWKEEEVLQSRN
The essentials:
as §1

A further assay deals with T6, ERF (Homo sapiens, UniProt P50548 1-548).
T6 sequence: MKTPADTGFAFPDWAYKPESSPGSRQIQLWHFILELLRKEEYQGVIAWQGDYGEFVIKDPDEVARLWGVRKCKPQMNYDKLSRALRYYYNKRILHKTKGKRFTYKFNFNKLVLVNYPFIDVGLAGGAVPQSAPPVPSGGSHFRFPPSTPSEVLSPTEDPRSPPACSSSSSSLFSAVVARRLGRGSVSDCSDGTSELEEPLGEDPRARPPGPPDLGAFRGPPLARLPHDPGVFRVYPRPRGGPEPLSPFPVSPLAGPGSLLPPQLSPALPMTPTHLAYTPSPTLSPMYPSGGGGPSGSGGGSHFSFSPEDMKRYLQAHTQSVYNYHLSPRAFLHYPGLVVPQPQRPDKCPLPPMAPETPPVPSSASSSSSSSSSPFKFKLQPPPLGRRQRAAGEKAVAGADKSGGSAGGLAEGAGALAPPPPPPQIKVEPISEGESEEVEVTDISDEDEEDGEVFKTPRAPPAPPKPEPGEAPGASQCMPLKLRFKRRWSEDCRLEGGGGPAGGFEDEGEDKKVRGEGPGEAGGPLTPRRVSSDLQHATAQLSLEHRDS
The essentials: as §1

In another assay the target is T7, ETV7 (Homo sapiens, UniProt Q9Y603 1-341).
T7 sequence: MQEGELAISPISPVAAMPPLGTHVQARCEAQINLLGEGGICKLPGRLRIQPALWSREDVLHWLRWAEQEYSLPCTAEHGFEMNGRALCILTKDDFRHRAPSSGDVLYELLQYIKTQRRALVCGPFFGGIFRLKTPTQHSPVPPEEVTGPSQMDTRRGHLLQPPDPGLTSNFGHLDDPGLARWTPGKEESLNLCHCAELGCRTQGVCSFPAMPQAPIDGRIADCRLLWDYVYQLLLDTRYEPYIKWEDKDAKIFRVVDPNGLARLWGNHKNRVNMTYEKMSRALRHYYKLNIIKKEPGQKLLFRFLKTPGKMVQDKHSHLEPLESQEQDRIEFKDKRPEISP
Summed up: as §1

ELF4, sequence (Q99607 whole entry): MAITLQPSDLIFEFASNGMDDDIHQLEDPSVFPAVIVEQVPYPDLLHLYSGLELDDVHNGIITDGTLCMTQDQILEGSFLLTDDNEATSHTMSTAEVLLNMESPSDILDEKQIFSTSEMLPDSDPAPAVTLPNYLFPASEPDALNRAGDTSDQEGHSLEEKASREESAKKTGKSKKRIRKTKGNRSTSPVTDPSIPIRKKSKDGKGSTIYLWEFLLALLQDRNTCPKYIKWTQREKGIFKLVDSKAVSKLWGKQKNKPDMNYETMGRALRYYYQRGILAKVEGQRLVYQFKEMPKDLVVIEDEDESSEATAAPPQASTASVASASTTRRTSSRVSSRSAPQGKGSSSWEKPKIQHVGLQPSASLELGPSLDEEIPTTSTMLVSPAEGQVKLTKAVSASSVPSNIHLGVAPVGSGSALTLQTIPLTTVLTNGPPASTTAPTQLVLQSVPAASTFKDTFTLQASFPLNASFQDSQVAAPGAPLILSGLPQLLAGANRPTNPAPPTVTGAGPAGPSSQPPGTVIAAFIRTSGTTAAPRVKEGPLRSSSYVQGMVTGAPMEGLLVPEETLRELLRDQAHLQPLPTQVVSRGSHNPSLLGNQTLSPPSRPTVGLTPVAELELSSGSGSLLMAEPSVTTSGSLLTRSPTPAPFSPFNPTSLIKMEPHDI
SPIB, sequence (Q01892 whole entry): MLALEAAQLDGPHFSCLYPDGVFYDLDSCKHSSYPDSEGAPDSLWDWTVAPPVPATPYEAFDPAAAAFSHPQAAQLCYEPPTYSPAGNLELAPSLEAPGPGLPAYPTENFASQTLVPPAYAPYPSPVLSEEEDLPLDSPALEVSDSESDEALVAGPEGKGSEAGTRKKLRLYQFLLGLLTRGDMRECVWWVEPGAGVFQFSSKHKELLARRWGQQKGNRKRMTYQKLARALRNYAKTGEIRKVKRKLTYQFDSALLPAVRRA
ELF1, sequence (P32519 whole entry): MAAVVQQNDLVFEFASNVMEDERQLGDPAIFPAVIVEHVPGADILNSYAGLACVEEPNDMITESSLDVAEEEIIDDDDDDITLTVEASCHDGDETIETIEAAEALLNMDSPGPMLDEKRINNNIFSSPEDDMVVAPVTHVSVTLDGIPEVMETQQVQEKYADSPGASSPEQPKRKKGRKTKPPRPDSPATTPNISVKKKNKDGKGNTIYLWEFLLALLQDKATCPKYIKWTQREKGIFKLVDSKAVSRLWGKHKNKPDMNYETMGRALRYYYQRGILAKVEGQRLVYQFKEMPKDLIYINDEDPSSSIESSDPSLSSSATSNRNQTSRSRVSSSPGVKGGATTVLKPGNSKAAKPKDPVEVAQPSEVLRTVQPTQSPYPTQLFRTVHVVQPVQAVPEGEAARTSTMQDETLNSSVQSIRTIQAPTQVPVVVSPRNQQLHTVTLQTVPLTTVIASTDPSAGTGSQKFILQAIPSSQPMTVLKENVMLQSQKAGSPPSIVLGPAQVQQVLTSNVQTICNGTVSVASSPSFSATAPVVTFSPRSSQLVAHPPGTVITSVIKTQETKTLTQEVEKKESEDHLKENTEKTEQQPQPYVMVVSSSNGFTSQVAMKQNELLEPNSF

Take CACCCA: the binding signal with FLI1 was 1.1 fold enrichment (6-mer frequency, TF over GST control); with ELK1, 1.12 fold enrichment (6-mer frequency, TF over GST control); with GABPA, 1.11 fold enrichment (6-mer frequency, TF over GST control); with ELF1 it was 1.01 fold enrichment (6-mer frequency, TF over GST control); in the assay with SPIB, 1.03 fold enrichment (6-mer frequency, TF over GST control); with ELF4 it was 1.12 fold enrichment (6-mer frequency, TF over GST control). Besides, the binding signal in the assay with ELK4 is 1.04 fold enrichment (6-mer frequency, TF over GST control); with ELF3, 1.14 fold enrichment (6-mer frequency, TF over GST control); with ERF, 1.06 fold enrichment (6-mer frequency, TF over GST control); with ETV7, 1.03 fold enrichment (6-mer frequency, TF over GST control).
